Reference: PubChem BioAssay (Tox21)
Results filed as inconclusive are left out. A call without a number means that no potency is given here. Calls of active or inactive are those of the source. Calls come from the whole dose curve.

Test: qHTS assay for small molecules that induce genotoxicity in human embryonic kidney cells expressing luciferase-tagged ATAD5 - cell viability (AID 651634); note: nearly all actives have a fitted effect of over 25% in size
Conditions: HEK293T ATAD5-luc cells viability, CellTiter-Fluor, 15.5 h; series mostly up to 83.3 µM
From the text: National Center for Advancing Translational Sciences [NCATS]
NIH Chemical Genomics Center [NCGC]
U.S. Environmental Protection Agency [EPA]
National Institutes of Environmental Health Sciences [NIEHS]
National Toxicology Program [NTP]
U.S. Food and Drug Administration [FDA]
Enhanced Level of Genome Instability Gene 1 (ELG1; human ATAD5) protein levels increase in response to various types of DNA damage. Using a luciferase reporter-gene tagged with ElG1, a cell-based assay [developed by Kyungjae Myung, NHGRI, NIH] was used to measure the induction of ATAD5 in human embryonic kidney cells (HEK293T). So, increase in luciferase activity can be used to identify the compounds that cause genetic stress. In addition to genotoxicity, these cells were also used to test for cytotoxicity by measuring the protease activity within live cells.
Tox21 Assay Protocol Summary:
For cytotoxicity screening, 2,000 cells in 5 uL/well were dispensed into white, solid-bottom 1536-well plates using a Multidrop Combi (Thermo Scientific) dispenser. Following transfer of 23 nL compound or DMSO vehicle by a pin tool, the plates were incubated 15.5 hr at 37C and 5% CO2. 1 ul CellTiter-Fluor reagent (Promega, Madison, WI) was then added to each plate and following 30 min incubation at 37C, fluorescence intensity was quantified on a ViewLux CCD-based plate reader.
Potency is the fitted concentration of half-maximal effect.

SMILES	Potency
C(=C\c1ccccc1)/c1ccccc1	inactive
C=Cc1ccc(S(=O)(=O)O)cc1	inactive
CC1=Nc2ccc3ccccc3c2C1(C)C	inactive
C1C[C@@H]2[C@H]3CC[C@H](C3)[C@@H]2C1	inactive
Clc1ccc(Nc2nnc(Cc3ccncc3)c3ccccc23)cc1	inactive
CN1C(=O)N(c2ccccc2Br)Cc2cnc(Nc3ccc4c(c3)OCC(CO)O4)nc21 (stereo not given)	54.5 µM (active)
C=C1CCC2CC1C2(C)C (stereo not given)	inactive
Oc1cccc(O)c1O	inactive
CCOC(=O)OC(C)OC(=O)[C@@H]1N2C(=O)[C@@H](NC(=O)[C@H](N)c3ccccc3)[C@H]2SC1(C)C (stereo not given in full)	inactive
CC(=O)c1ccc([N+](=O)[O-])cc1	inactive
CO/N=C(/C(=O)N[C@@H]1C(=O)N2C(C(=O)O)=C(COC(N)=O)CS[C@H]12)c1ccco1	inactive
CC[C@]1(O)C[C@H]2CN(CCc3c([nH]c4ccccc34)[C@@](C(=O)OC)(c3cc4c(cc3OC)N(C=O)[C@H]3[C@@](O)(C(=O)OC)[C@H](OC(C)=O)[C@]5(CC)C=CCN6CC[C@]43[C@@H]65)C2)C1	0.0473 µM (active)
CN1CCCC(n2nc(Cc3ccc(Cl)cc3)c3ccccc3c2=O)CC1 (stereo not given)	inactive
CCOC(=O)c1ccccc1C(=C1C=C(Br)C(=O)C(Br)=C1)c1cc(Br)c(O)c(Br)c1	40.7 µM (active)
CCC(OCCCOC)OC(C)=O (stereo not given)	inactive
CCCCC(CC)COP(=O)(O)O (stereo not given)	inactive
C1COC1	inactive
C[C@@H](O)[C@H]1C(=O)N2C(C(=O)O)=C([C@H]3CCCO3)S[C@H]12	inactive
CCOC(=O)/C=C/C(=O)OCC	inactive
Cc1cccc(N(C)C(=S)Oc2ccc3c(c2)CCC3)c1	inactive

SMILES	Potency
CC=C(Cl)Cl	inactive
CCC(=O)OC	inactive
O=C=Nc1cccc(C(F)(F)F)c1	inactive
CCC(=O)C1CC(C(C)C)CC=C1C (stereo not given)	inactive
C[C@@H]1CC(=O)NN=C1c1ccc(NN=C(C#N)C#N)cc1	23.7 µM (active)
CC(CO)CO	inactive
O=C1NCCN1CCO	inactive
OCCN1CCN(CCCN2c3ccccc3Sc3ccc(Cl)cc32)CC1	inactive
O=C(OCC(O)CO)c1ccccc1Nc1ccnc2cc(Cl)ccc12 (stereo not given)	inactive
CC(=O)Oc1ccc([N+](=O)[O-])cc1CCl	30.6 µM (active)
CC(CN(C)C)C(C)(O)Cc1ccc(Cl)cc1 (stereo not given)	inactive
N#CCCN(CCO)CCO	inactive
CC(C)C[C@H](NC(=O)[C@H](CCc1ccccc1)NC(=O)CN1CCOCC1)C(=O)N[C@@H](Cc1ccccc1)C(=O)N[C@@H](CC(C)C)C(=O)[C@@]1(C)CO1	0.211 µM (active)
CC(C)Nc1cccnc1N1CCN(C(=O)c2cc3cc(NS(C)(=O)=O)ccc3[nH]2)CC1	inactive
O=c1cc(-c2ccccc2)oc2ccc3ccccc3c12	inactive
OCCOCC#CCOCCO	inactive
Cc1ccccc1S	inactive
O=C(/C=C/c1ccccc1)OCCc1ccccc1	inactive
CC(C)COCC(CN(Cc1ccccc1)c1ccccc1)N1CCCC1 (stereo not given)	9.44 µM (active)
COc1ccccc1N1CCN(CC(O)COc2cccc3ccccc23)CC1 (stereo not given)	inactive
